# Values without a mark were called inactive. The call rests on the fitted dose curve; in most records, active means well fitted curve in the direction sought with a large enough effect in the repeat runs; inconclusive means weak or mixed curves; inactive means no such curve, though single readings can be large; an effect the other way counts as inactive or inconclusive. Results filed as inconclusive are left out.
# Assay: qHTS assay to identify small molecule HDAC inhibitors - cell viability counter screen (AID 1259365); further: nearly all actives have a fitted effect of over 50% in size
# Conditions: HCT-116 viability, CellTiter-Glo ATP luminescence, 2 h; series mostly up to 92.4 µM; activity change, negative = cytotoxicity: at the top concentration
# How it was run: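 Following a 2hr exposure of overnight-plated wild-type HCT-116 cells to DMSO-delivered compounds, CellTiter-Glo was added and luminescence recorded after 30min at room temperature.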
# On the % scale 0 is the no-effect control and ±100 the full control effect.
row,SMILES,"activity change, negative = cytotoxicity"
1,c1ccc(B(c2ccccc2)c2ccccc2)cc1,0.156%
2,CCn1cc(C(=O)O)c(=O)c2cnc(N3CCCC3)nc21,0.53% [at 8.39 µM]
3,C/C=C(\C)C(C)=O,0.455%
4,CCOCCOCC,1.01%
5,c1ccc2cnccc2c1,4.34%
6,CCCCCCCCCCCCCBr,10.6%
7,CCC(C(=O)OCCN1CCOC(c2ccccc2)C1C)c1ccccc1 (stereo not drawn),-5.22% [at 42.5 µM]
8,O=C[O][Al]([O]C=O)[O]C=O,0.0677%
9,CN(C)CCN(C)CCO,-3.75%
10,Cc1ccc(C(C)NC(=O)[C@@H](NC(=O)OC(C)C)C(C)C)cc1 (stereo partly drawn),-0.14%
11,CC1(C)CC(OC(=O)CCCCCCCCC(=O)OC2CC(C)(C)NC(C)(C)C2)CC(C)(C)N1,-7.5% [at 19 µM]
12,CC(=O)O[C@H]1C[C@@H]2CC[C@@]1(C)C2(C)C,-2.26%
13,[O]=[Mo](=[O])=[O],3.01% [at 19 µM]
14,C=CC/C=C/C,3.91%
15,CSc1cnccn1,5.27%
16,[O-][n+]1cccc(/C(Cl)=N/OC[C@@H](O)CN2CCCCC2)c1,0.969% [at 42.5 µM]
17,c1ccc(-c2nn[nH]n2)cc1,-3.12%
18,C=CCSSCCC,2.76%
19,O=C1CCCCO1,1.89%
20,CC1=C(O)C(=O)C(C)O1 (stereo not drawn),1.27%
21,COc1nc(N)nc2nc[nH]c12,16.1%
22,O=C(O)CSCC(=O)NC1CCSC1=O (stereo not drawn),1.56% [at 42.5 µM]
23,CC(=O)c1cc(C)oc1C,0.698%
24,C=C(C)[C@@H]1CC=C(C)C(=O)C1,1.24%
25,Cc1c(NC(=O)c2cccnc2)c(=O)n(-c2ccccc2)n1C,0.978% [at 42.5 µM]
26,CC(=O)C(C)O (stereo not drawn),-2.32%
27,CN(C)CC/C=C1/c2ccccc2COc2ccc(CC(=O)O)cc21,0.136% [at 42.5 µM]
28,CC(=O)CCC1=C(C)CCCC1(C)C,-2.46%
29,CC1OCCC1=O (stereo not drawn),2.43%
30,CCOC(CN1CCN(CC(C)C(=O)c2ccccc2)CC1)c1ccccc1 (stereo not drawn),-3.08% [at 19 µM]

# Assay: qHTS assay to identify small molecule agonists of the sonic hedgehog signaling (Shh) pathway - cell viability counter screen (AID 1259366); further: nearly all actives have a fitted effect of over 50% in size
# Conditions: NIH/3T3 Gli1-Luc viability, CellTiter-Fluor, 24 h; series mostly up to 92.4 µM; viability change, negative = cytotoxic: at the top concentration
# How it was run: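 After a 4hr attachment at 37C, NIH/3T3 cells bearing an integrated Gli1-driven luciferase reporter were dosed with compounds. Treatment lasted 24hr, with the final hour including CellTiter-Fluor for a fluorescence viability measurement.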
row,SMILES,"viability change, negative = cytotoxic"
1,CC(=O)OCC(=O)Nc1cc(C#N)cc(NC(=O)COC(C)=O)c1Cl,0.191% [at 42.5 µM]
2,c1ccc(B(c2ccccc2)c2ccccc2)cc1,-13.5%
3,Cc1ccnc(N)c1,11.6%
4,CCn1cc(C(=O)O)c(=O)c2cnc(N3CCCC3)nc21,-0.379% [at 8.39 µM]
5,CC(Oc1cc(Cl)ccc1Cl)C(=O)O (stereo not drawn),3.79%
6,C/C=C(\C)C(C)=O,1.55%
7,CCOCCOCC,2.02%
8,CCCCCCCCCCCCCBr,13.2%
9,CCC(C(=O)OCCN1CCOC(c2ccccc2)C1C)c1ccccc1 (stereo not drawn),5.2% [at 42.5 µM]
10,CN(C)CCN(C)CCO,-8.22%
11,Cc1ccc(C(C)NC(=O)[C@@H](NC(=O)OC(C)C)C(C)C)cc1 (stereo partly drawn),-12.8%
12,CC1(C)CC(OC(=O)CCCCCCCCC(=O)OC2CC(C)(C)NC(C)(C)C2)CC(C)(C)N1,-15.1% [at 19 µM]
13,CC(=O)O[C@H]1C[C@@H]2CC[C@@]1(C)C2(C)C,-2.98%
14,C=CC/C=C/C,0.145%
15,CSc1cnccn1,8.47%
16,[O-][n+]1cccc(/C(Cl)=N/OC[C@@H](O)CN2CCCCC2)c1,-1.09% [at 42.5 µM]
17,COC(=O)CCCCC(CCSS/C(CCO)=C(\C)N(C=O)Cc1cnc(C)nc1N)SC(C)=O (stereo not drawn),1.78% [at 42.5 µM]
18,C=CCSSCCC,-0.659%
19,CC1=C(O)C(=O)C(C)O1 (stereo not drawn),2.63%
20,COc1nc(N)nc2nc[nH]c12,6.07%
21,CC(=O)c1cc(C)oc1C,1.3%
22,C=C(C)[C@@H]1CC=C(C)C(=O)C1,-8.97%
23,CC12CCC(C1)C(C)(C)C2O (stereo not drawn),3.29%
24,CN(C)CC/C=C1/c2ccccc2COc2ccc(CC(=O)O)cc21,14% [at 42.5 µM]
25,CC(=O)CCC1=C(C)CCCC1(C)C,-2.37%
26,O/N=C/C=N/O,16.6%
27,CCOC(CN1CCN(CC(C)C(=O)c2ccccc2)CC1)c1ccccc1 (stereo not drawn),-6.98% [at 19 µM]

# Assay: qHTS assay to identify small molecule antagonists of the sonic hedgehog signaling (Shh) pathway - cell viability counter screen (AID 1259367); further: nearly all actives have a fitted effect of over 55% in size
# Conditions: NIH/3T3 Gli1-Luc viability, CellTiter-Fluor, 24 h; series mostly up to 92.4 µM; viability change, negative = cytotoxic: at the top concentration
# How it was run: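 NIH/3T3-derived Gli1-Luc reporter cells, 2,000/well, plated 4 hr before compound addition, then stimulated with conditioned medium for 24 hr at 37C. Viability measured in the same wells by CellTiter-Fluor fluorescence, reagent added at 23 hr for 1 hr.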
row,SMILES,"viability change, negative = cytotoxic"
1,CC(=O)OCC(=O)Nc1cc(C#N)cc(NC(=O)COC(C)=O)c1Cl,4.01% [at 42.5 µM]
2,c1ccc(B(c2ccccc2)c2ccccc2)cc1,-7.12%
3,Cc1ccnc(N)c1,9.09%
4,CCn1cc(C(=O)O)c(=O)c2cnc(N3CCCC3)nc21,-1.09% [at 8.39 µM]
5,CC(Oc1cc(Cl)ccc1Cl)C(=O)O (stereo not drawn),-1.36%
6,C/C=C(\C)C(C)=O,0.605%
7,CCOCCOCC,0.4%
8,c1ccc2cnccc2c1,0.744%
9,CCCCCCCCCCCCCBr,2.48%
10,CCC(C(=O)OCCN1CCOC(c2ccccc2)C1C)c1ccccc1 (stereo not drawn),3.02% [at 42.5 µM]
11,O=C[O][Al]([O]C=O)[O]C=O,12%
12,CN(C)CCN(C)CCO,-0.999%
13,Cc1ccc(C(C)NC(=O)[C@@H](NC(=O)OC(C)C)C(C)C)cc1 (stereo partly drawn),-10.9%
14,CC1(C)CC(OC(=O)CCCCCCCCC(=O)OC2CC(C)(C)NC(C)(C)C2)CC(C)(C)N1,-5.84% [at 19 µM]
15,CC(=O)O[C@H]1C[C@@H]2CC[C@@]1(C)C2(C)C,5.01%
16,[O]=[Mo](=[O])=[O],0.3% [at 19 µM]
17,C=CC/C=C/C,1.32%
18,CSc1cnccn1,-3.26%

row,SMILES,"viability change, negative = cytotoxic"
1,[O-][n+]1cccc(/C(Cl)=N/OC[C@@H](O)CN2CCCCC2)c1,1.44% [at 42.5 µM]
2,COC(=O)CCCCC(CCSS/C(CCO)=C(\C)N(C=O)Cc1cnc(C)nc1N)SC(C)=O (stereo not drawn),0.045% [at 42.5 µM]
3,c1ccc(-c2nn[nH]n2)cc1,2.11%
4,C=CCSSCCC,0.98%
5,O=C1CCCCO1,2.83%
6,CC1=C(O)C(=O)C(C)O1 (stereo not drawn),4.34%
7,COc1nc(N)nc2nc[nH]c12,-4.31%
8,O=C(O)CSCC(=O)NC1CCSC1=O (stereo not drawn),-1.11% [at 42.5 µM]
9,CC(C)C[C@@H]1[C@H](c2ccccc2)OC(=O)N1CCCN1CCCCCC1,-3.48% [at 42.5 µM]
10,CC(=O)c1cc(C)oc1C,0.478%
11,C=C(C)[C@@H]1CC=C(C)C(=O)C1,1.44%
12,CC12CCC(C1)C(C)(C)C2O (stereo not drawn),-1.2%
13,Cc1c(NC(=O)c2cccnc2)c(=O)n(-c2ccccc2)n1C,-0.542% [at 42.5 µM]
14,CC(=O)C(C)O (stereo not drawn),-3.19%
15,CC(=O)CCC1=C(C)CCCC1(C)C,-5.67%
16,CC1OCCC1=O (stereo not drawn),2.03%
17,O/N=C/C=N/O,7.09%
18,CCOC(CN1CCN(CC(C)C(=O)c2ccccc2)CC1)c1ccccc1 (stereo not drawn),-0.0061% [at 19 µM]

# Source: PubChem BioAssay (Tox21)
